Rows were chosen to be rich in hits. Some 32% of all compounds tested hit in one or more screens of this group.
PostGolgi ctrl: yeast control strain growth, post-Golgi counter-screen. efflux-deficient yeast background strain, growth absorbance A615, 16 h. inhibition, % at 10 µM. hit rate 5% among 98,000
PostGolgi yeast: growth inhibition of a yeast mutant, post-Golgi transport screen | post-Golgi transport phenotypic cell assay | inhibition, % at 10 µM | hit rate 0.9% among 98,000;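 note: yeast cells grown in 1536-well plates; yeast grown about 18 h at 30C before absorbance read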
CYP2C9 inhib: blocks human cytochrome P450 2C9. CYP2C9 Supersomes, luciferin-H conversion, luminescence. inhibition, % at 5 µM. hit rate 20% among 96,000;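 active = blocking of liver enzyme CYP2C9 beyond about 50% at 5 µM, limit read from the data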
CYP2C19 inh: blocks human cytochrome P450 2C19 | P33261 | CYP2C19 Supersomes, luciferin-H EGE luminescence, 30 min | inhibition, % at 5 µM | hit rate 21% among 96,000 | AID 778;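 active = CYP2C19 inhibition above a set limit at 5 µM in the primary screen, cut at about 50% in these data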;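 note: plate controls were negative control wells for no effect and 2.5 mM tranylcypromine positive control for full effect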
Target sequence (P33261 whole entry, looked up): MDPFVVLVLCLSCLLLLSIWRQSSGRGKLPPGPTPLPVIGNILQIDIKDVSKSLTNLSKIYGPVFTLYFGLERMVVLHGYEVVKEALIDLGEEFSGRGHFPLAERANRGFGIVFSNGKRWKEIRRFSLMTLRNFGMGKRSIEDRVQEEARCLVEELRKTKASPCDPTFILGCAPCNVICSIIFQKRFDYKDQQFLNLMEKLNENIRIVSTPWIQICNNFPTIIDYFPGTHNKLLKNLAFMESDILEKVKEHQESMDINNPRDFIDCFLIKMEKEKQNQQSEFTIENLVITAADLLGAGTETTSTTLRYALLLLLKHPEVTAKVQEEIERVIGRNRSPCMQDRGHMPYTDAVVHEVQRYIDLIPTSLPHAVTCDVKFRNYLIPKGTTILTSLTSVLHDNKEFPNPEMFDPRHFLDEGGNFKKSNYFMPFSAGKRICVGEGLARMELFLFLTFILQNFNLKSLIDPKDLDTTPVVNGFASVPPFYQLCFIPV
CYP2C19 activ: activators of human cytochrome P450 2C19; P33261; recombinant CYP2C19, luciferin-H EGE luminescence; active compounds read high; 0 = fully inhibited enzyme, 1 = untreated enzyme; activation factor at 5 µM; 96,000 tested, under 10 active; AID 1025;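 active = activation factor of at least 2 at 5 µM in the primary screen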;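 note: 0 = wells with 2.5 mM tranylcypromine and 1 = vehicle-only wells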
CYP2C9 activ: CYP2C9 (human) activation | P11712 | recombinant CYP2C9, luciferin-H conversion, luminescence; active compounds read high; factor 1 = untreated enzyme, 0 = blocked | activation factor at 5 µM | hit rate 1.4% among 96,000 | AID 1024;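 active = activation factor of 2 or more for CYP2C9 at a 5 µM dose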;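 note: 0 = sulfaphenazole-blocked wells and 1 = vehicle-only wells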
* marks the source's active call; other numbers are inactive results; · = not tested or not shown. Cut-off read from the data, not from the text of the source, unless noted: active = inhibition above about 30%; inactive = the rest.

SMILES	PostGolgi ctrl	PostGolgi yeast	CYP2C9 inhib	CYP2C19 inh	CYP2C19 activ	CYP2C9 activ
CC1CCc2nc(NC(=O)CN3CCN(Cc4ccc5c(c4)OCO5)CC3)sc2C1 (stereo unspecified)	10	0	76*	72*	0.3	0.2
O=C1NCCN1C(=O)N(c1ccccc1)c1ccccc1	6	-3	-1	4	1	1
Cn1c(C(=O)NCc2ccccc2)cc2oc3ccccc3c21	-6	9	91*	52*	0.5	0.1
CC(C)C[C@H](NC(=O)Nc1ccccc1F)C(=O)O	1	-4	4	2	1	1
O=C(COc1ccccc1)c1cn(CC(=O)N2CCOCC2)c2ccccc12	2	-2	71*	34	0.7	0.3
CCOc1ccccc1NC(=O)CSc1nnc(-c2ccccc2Cl)n1Cc1ccco1	16	-2	49	70*	0.3	0.5
O=C(N1CCN(c2ccccc2)CC1)C12CC3CC(CC(C3)C1)C2	45*	12	67*	81*	0.2	0.3
COc1ccc2nc3oc(C(=O)N4CCN(c5cccc(Cl)c5)CC4)cc3cc2c1	35*	0	36	33	0.7	0.6
COC(=O)C1=CN(c2cccc(C)c2)C=C(C(=O)OC)C1c1cc(OC)c(O)c([N+](=O)[O-])c1	67*	-2	51*	32	0.7	0.5
CCCC(=O)Nc1cccc(C(=O)Nc2nccs2)c1	19	-6	55*	20	0.8	0.4
CC(C)C1N=C2c3ccccc3N=C(SCc3cc(=O)n4cc(Cl)ccc4n3)N2C1=O (stereo unspecified)	8	-1	55*	45	0.5	0.5
CC(=O)c1c(C(C)=O)c(C)n(-c2nc(-c3ccc(C)c(C)c3)c(C)s2)c1C	48*	-1	4	-1	1	1
Cc1noc(C)c1CSCC(=O)OCC(=O)NC1CCCCC1	1	5	12	20	0.8	0.9
O=C(CCCOc1ccccc1)N1CCN(c2ccccn2)CC1	14	-8	69*	80*	0.2	0.3
CCOC(=O)C1Cc2ccccc2C(=O)O1 (stereo unspecified)	5	10	4	22	0.8	1
O=C1CCCC(=O)C1=Cc1c[nH]c2ccccc12	3	-2	15	8	0.9	0.8
O=C(COC(=O)c1ccccc1Cl)Nc1nccs1	4	1	11	19	0.8	0.9
COC(=O)C1=C(C)NC(=O)C1(Nc1nccs1)C(F)(F)F (stereo unspecified)	0	6	-10	8	0.9	1.1
CCCc1nnc(NC(=O)CNc2ccc(F)cc2)s1	5	-4	-13	30	0.7	1.1
CCOC(=O)c1c(N)sc(C(=O)N2CCOCC2)c1C	12	-5	·	·	·	·
CCOc1ccc(N(Cc2cc3ccc(C)cc3[nH]c2=O)C(=O)COC)cc1	27	3	45	27	0.7	0.5
O=S(=O)(c1cccs1)N1CCN(Cc2nc3ccccc3s2)CC1	23	-11	83*	85*	0.2	0.2
COc1nc(Oc2ccc(=O)[nH]n2)nc(N2CCOCC2)n1	-1	-8	-11	-10	1.1	1.1
CC(NC(=O)CCl)c1ccc(Cl)c(Cl)c1 (stereo unspecified)	4	-2	47	86*	0.1	0.5
O=C(CN1C(=O)c2ccccc2S1(=O)=O)N1CCc2ccccc2C1	19	-7	13	55*	0.5	0.9
SMILES	PostGolgi ctrl	PostGolgi yeast	CYP2C9 inhib	CYP2C19 inh	CYP2C19 activ	CYP2C9 activ
O=C(NC(=S)Nc1ccccc1)c1csnn1	-5	-3	-7	34	0.7	1.1
Cc1ccc(S(=O)(=O)N2CCN(C(=O)N(c3ccccc3)c3ccccc3)CC2)cc1	94*	-8	52*	51*	0.5	0.5
CC(C)CC(=O)NC1(C(F)(F)F)C(=O)Nc2c1c(=O)n(C)c(=O)n2C (stereo unspecified)	7	4	-1	-8	1.1	1
CCCCCCN1C=CC(=C/C=C(\C#N)C(=O)OCC)C=C1	4	2	60*	28	0.7	0.4
CC(C)(C)c1ccccc1OCC(=O)Nc1ncn[nH]1	14	17	21	42	0.6	0.8
CCC1=Nc2cc(C(=O)NCCCOC(C)C)ccc2Sc2ccccc21	12	5	60*	72*	0.3	0.4
COc1ccc(OC)c(NC(=O)C(Sc2ccccc2)c2ccccc2)c1 (stereo unspecified)	11	-1	7	56*	0.4	0.9
CCC(=O)N1CCN(c2ccccc2NC(=O)Cc2ccc(Cl)cc2)CC1	26	8	16	26	0.7	0.8
COCc1nnc(NC(=O)c2ccc(S(=O)(=O)N(C)c3ccccc3)cc2)o1	-10	-3	77*	5	0.9	0.2
CCOc1ccc(C2C(C#N)=C(N)Oc3nc[nH]c(=O)c32)cc1OC (stereo unspecified)	6	9	12	7	0.9	0.9
CC(=O)Nc1ccc2nc(C3CCCCC3)[nH]c2c1	7	-8	4	-1	1	1
O=S(=O)(c1cccc(S(=O)(=O)N2CCC(N3CCCCC3)CC2)c1)N1CCOCC1	14	-13	3	-4	1	1
NC(=O)CC1NC(=O)c2ccccc21 (stereo unspecified)	4	14	0	-5	1.1	1
CC1CCN(S(=O)(=O)c2ccc3c(c2)CCN3C(=O)CCC(=O)O)CC1	3	2	-17	7	0.9	1.2
COc1ccc(C(C)(C)C)cc1NC(=O)C1CC=CCC1C(=O)O (stereo unspecified)	-8	10	34	8	0.9	0.7
Cc1ccc(NC(=O)c2cc3nc(C)cc(C)n3n2)cc1	6	0	5	-4	1	1
CC(C)Cn1c(-c2ccc(Cl)cc2)cnc1SCC(=O)N1CCOCC1	22	-2	23	31	0.7	0.8
Cc1onc(-c2ccccc2Cl)c1C(=O)NCc1cccnc1	5	6	-4	36	0.6	1
COc1cc(NC(=O)C2CCN(S(=O)(=O)c3cnc[nH]3)CC2)cc(OC)c1OC	15	16	72*	20	0.8	0.3
Nn1c(CN2CCCCC2)nc2ccccc2c1=O	31*	-2	-15	-11	1.1	1.2
Cc1ccc(NCc2nnc(SCc3ccc(C#N)cc3)n2Cc2ccco2)c(C)c1	40*	49*	94*	92*	0.1	0.1
Nc1nc(Br)c2c(F)cccc2c1-c1ccc(F)cc1	26	13	29	17	0.8	0.7
COc1ccc(Cl)cc1C(=O)Nc1ccc(NC(=O)c2ccco2)cc1	-1	29	38	4	1	0.6
CC(C)(C)n1nc2c(c1NC(=O)c1ccc(Br)cc1)CS(=O)C2 (stereo unspecified)	16	-1	-16	-18	1.2	1.2
CCOC(=O)N1CCN(C(=O)CS(=O)Cc2nc(-c3ccc(C)cc3)oc2C)CC1 (stereo unspecified)	-3	-9	27	10	0.9	0.7
